Source: the supplement of paper PMC10681739

What follows are sequences tested against T1, ETS1 (UniProt P14921) (assay: ETS1 binding intensity (PBM fluorescence), ETS1 alone (arbitrary fluorescence units); higher = stronger binding). Conditions: ETS1 concentration 1 nM; RUNX1 concentration 0 nM.
T1 sequence: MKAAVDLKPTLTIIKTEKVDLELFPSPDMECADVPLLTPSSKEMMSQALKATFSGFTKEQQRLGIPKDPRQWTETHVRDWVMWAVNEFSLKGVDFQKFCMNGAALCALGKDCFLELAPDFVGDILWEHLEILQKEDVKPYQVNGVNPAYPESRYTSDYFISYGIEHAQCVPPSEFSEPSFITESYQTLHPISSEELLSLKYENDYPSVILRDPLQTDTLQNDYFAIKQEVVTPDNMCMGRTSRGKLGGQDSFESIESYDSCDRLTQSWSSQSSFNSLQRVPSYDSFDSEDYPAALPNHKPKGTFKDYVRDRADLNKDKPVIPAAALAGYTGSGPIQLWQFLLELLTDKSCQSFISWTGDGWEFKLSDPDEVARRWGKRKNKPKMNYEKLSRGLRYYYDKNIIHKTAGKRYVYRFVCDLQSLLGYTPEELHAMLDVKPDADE
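Wherever RUNX1 binding intensity (PBM fluorescence), RUNX1 alone is given: Full-length recombinant human RUNX1 bound to double-stranded 36-bp genomic probes on a high-density microarray, scored as Alexa488 fluorescence per spot via anti-RUNX1 antibody, median of four replicate spots.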

| Sequence | ETS1 binding intensity |
| --- | --- |
| ACCCTGAAATTACCCGGATGTGGTCCCCGCGCGCGC | 6470 |
| GGCCGTTCTTCCGCCTGCAGGGTGGTCAGCGGAGGT | 571 |
| CTGACACTTCCGGGAGCCTTGTAGCCACAGGAATCA | 2490 |
| ACTAGAAGCGGAAGTAGTTGTGGGCGCCTTTGCAAC | 5720 |
| TAACTACTTCCTTTTACTATCTACCACAATTTAATT | 516 |
| CTCACAGAAGAGGCAGGAAGTGGTTTGAGTTATCAT | 9460 |
| ATTTTTCCTTCCTTCTCCCGTCCCCGCAGAGTGCAA | 507 |
| GGAGCATCCCGGAAGTCGTCACTGCGGCCGCTCCCG | 6420 |
| GGCGGCACTAGGCTTCCGCCTCACCGCAGTGGGGTT | 362 |
| GAGGCAGGCGGATGTCAGTGTGGTTAGAGCACAGTG | 1170 |
| GACAGTCATGTTTCAGGATGTGGTTTTAGCCAAAGG | 1550 |
| CCCGCTGTCACTTCCTGCTTCCCTCCCGCACACGTG | 2700 |
| GACCTGGGTTTCCTGTCTGTACATCGCGGTTCCTAC | 936 |
| AGTGTCCGCCGCTTCCTGGTTGCGGGTCAGCGCCCA | 629 |
| GTGGAAAGGAAATGTGTCATCTGTGGTTTGGTTTTA | 645 |
| CTTTAAGGAGGCGGAAAAGTTAACCGCGATGGGCAG | 533 |
| TTCAGAAAAAAAGGAAGTGGTAAATTCTTGCTGATT | 1890 |
| AGGCTCATTTCCTGTTTTCATGTGGTTTAGAGAAAA | 2630 |
| AGTGGCAGTGCAGGAAGTGGTTTGTCTGGTACAATC | 3750 |

The sequences below were run against RUNX1 (UniProt Q01196) (assay: RUNX1 binding intensity (PBM fluorescence), RUNX1 alone (arbitrary fluorescence units); higher = stronger binding). Conditions: RUNX1 concentration 2 nM; ETS1 concentration 0 nM.
Sequence of RUNX1 (Q01196 whole entry): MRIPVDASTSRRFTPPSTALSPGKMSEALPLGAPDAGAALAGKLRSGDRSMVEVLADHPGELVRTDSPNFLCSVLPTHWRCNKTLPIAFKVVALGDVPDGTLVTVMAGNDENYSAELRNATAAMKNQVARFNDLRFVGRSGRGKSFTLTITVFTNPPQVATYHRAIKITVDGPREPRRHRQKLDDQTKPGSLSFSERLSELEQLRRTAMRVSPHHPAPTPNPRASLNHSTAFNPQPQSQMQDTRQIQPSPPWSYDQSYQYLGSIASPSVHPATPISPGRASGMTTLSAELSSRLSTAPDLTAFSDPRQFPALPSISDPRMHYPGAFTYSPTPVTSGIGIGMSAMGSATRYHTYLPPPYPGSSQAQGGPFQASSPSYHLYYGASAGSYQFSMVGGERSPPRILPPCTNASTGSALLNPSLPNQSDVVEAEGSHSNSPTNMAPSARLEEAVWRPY
Protocol: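 Cooperative gcPBM on 36-bp genomic probes with neighbouring ETS1 and RUNX1 sites. Recombinant human RUNX1 (2 nM) was incubated alone or with ETS1 (25 nM) and detected with anti-RUNX1 antibody plus Alexa488 secondary. Values are medians over 4 replicate spots; the RUNX1+ETS1 data were normalised to the RUNX1-only data. The probes sit in constant array flanks that are not printed.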

| Sequence | RUNX1 binding intensity |
| --- | --- |
| AGCGGCCTGGGAGGAGGATGTGGTTACGTGGAGACC | 996 |
| GGGGAACGGAAGCTGCTGTCGTTACTGGCGGTTGTA | 767 |
| GACTCTTCCGGCCCAGAGCTTTCGGAGTGCGGTTGC | 858 |
| GGACCGGAAGTAGGTTTCTACCCGACCGCATTTTAC | 889 |
| TGTCCGCACCCCACTTCCGCCCCGCAGAGGGCAACG | 890 |
| CCATTTCCGCGCACGTCTGCAGATGCGGTAGTCGAT | 853 |
| TTGTCGGGTATGGGATGTGGGCAGAGAGTATGATGG | 866 |
| AGATCAACTTCCACATCCGGTGGTAACAGGGCCCTA | 835 |
| AAAGAGGAAATCACATACCCGAAAACCACATGCACA | 944 |
| CCCGGAAACTCAACTGCCCACTGCTGCGGCCGCCAT | 1070 |
| AGAAAAGGAAATGGTGGGCTGCACACCACAGCTCAC | 728 |
| ACTCCCTAGAGCAGGAAGCCTGTGGTTTGTAATTGG | 1040 |
| AGACGGTAGGCCAGGAAACCGCAGGCCCCTGCCGGG | 6110 |
| TCCCACATCCTGTGCTCGTGCAGTGGTTAGGCTCAA | 793 |
| CCGTACTTCCGCTTTACTCAGATTTTGGACCGCGGG | 1490 |
| AATGCCGGATATTGGTTCTGGTAAGCCACAAAAAAG | 836 |
| GCACGCCATCGAGGAAGTGGGTTTACTGTGTATTTC | 723 |
| TGCATGTGCAGCAGAGGAAACCACAAGTTATTCCCT | 1110 |
| GGGATCTACTTCCTCTCTCGGCCGCGGCCGCAGCAC | 792 |
| AAGGCGGAGGAAGGGAAAATTGTGGTTGGGCAGAGG | 835 |

| Sequence | RUNX1 binding intensity |
| --- | --- |
| CCCCTCTCTCCCACTTCCTGTGGTCTCAGTCTTTGT | 1500 |
| ACCCTGAAATTACCCGGATGTGGTCCCCGCGCGCGC | 898 |
| GGCCGTTCTTCCGCCTGCAGGGTGGTCAGCGGAGGT | 712 |
| CTGACACTTCCGGGAGCCTTGTAGCCACAGGAATCA | 743 |
| ACTAGAAGCGGAAGTAGTTGTGGGCGCCTTTGCAAC | 662 |
| TAACTACTTCCTTTTACTATCTACCACAATTTAATT | 1620 |
| CTCACAGAAGAGGCAGGAAGTGGTTTGAGTTATCAT | 820 |
| ATTTTTCCTTCCTTCTCCCGTCCCCGCAGAGTGCAA | 1540 |
| GGAGCATCCCGGAAGTCGTCACTGCGGCCGCTCCCG | 690 |
| GGCGGCACTAGGCTTCCGCCTCACCGCAGTGGGGTT | 855 |
| GAGGCAGGCGGATGTCAGTGTGGTTAGAGCACAGTG | 782 |
| GACAGTCATGTTTCAGGATGTGGTTTTAGCCAAAGG | 816 |
| CCCGCTGTCACTTCCTGCTTCCCTCCCGCACACGTG | 1920 |
| GACCTGGGTTTCCTGTCTGTACATCGCGGTTCCTAC | 856 |
| AGTGTCCGCCGCTTCCTGGTTGCGGGTCAGCGCCCA | 824 |
| GTGGAAAGGAAATGTGTCATCTGTGGTTTGGTTTTA | 1060 |
| CTTTAAGGAGGCGGAAAAGTTAACCGCGATGGGCAG | 996 |
| TTCAGAAAAAAAGGAAGTGGTAAATTCTTGCTGATT | 775 |
| AGGCTCATTTCCTGTTTTCATGTGGTTTAGAGAAAA | 1320 |
| AGTGGCAGTGCAGGAAGTGGTTTGTCTGGTACAATC | 788 |
